# Results filed as inconclusive are left out. Activity calls are given as the source filed them. Calls follow the shape of the dose curve; as a rule, active = well fitted activation curve with a large enough effect in the signal ratio in the repeat runs (not every such curve was filed as active); inconclusive = weak or mixed curves; inactive = flat fitted curve, though single readings scatter; the % refers to the signal ratio.
# Assay: qHTS assay to identify small molecule agonists of the hypoxia (HIF-1) signaling pathway (AID 1224846)
# Details: HRE-bla ME-180 cells, beta-lactamase ratio, 17 h; series mostly up to 76.8 µM
# From the text: U.S. Tox21 Program National Center for Advancing Translational Sciences [NCATS] NIH Chemical Genomics Center [NCGC] U.S. Environmental Protection Agency [EPA] National Institutes of Environmental Health Sciences [NIEHS] National Toxicology Program [NTP] U.S. Food and Drug Administration [FDA] Tox21 Assay Overview: Hypoxia-inducible factor-1 (HIF-1) is the major hypoxia-regulated transcription factor that controls cellular responses to low oxygen concentration. HIF-1 is composed of two subunits: hypoxia responsive HIF-1-alpha and constitutively expressed HIF-1-beta, which is also known as aryl hydrocarbon receptor nuclear translocator. During hypoxic conditions, HIF-1-alpha heterodimerizes with HIF-1-beta and translocates into the nucleus where the HIF-1 complex binds to the hypoxia-response element (HRE) and activates expression of target genes such as VEGF (vascular endothelial growth factor). The HIF-1 pathway is essential to normal growth and development, and is involved in the pathophysiology of cancer, inflammation, and ischemia. Using a beta-lactamase reporter-gene under control of the hypoxia response element, a cell-based assay [CellSensor(TM) HRE-bla ME-180 from Life Technologies, Carlsbad, CA] was used to measure hypoxia-induced signaling. Tox21 10K library compounds were measured for their ability to induce the reporter gene activity.
# Tox21 Assay Protocol Summary: HRE-bla ME-180 cells were dispensed at 2,000 cells per well in 6 uL of assay medium containing 0.5% dialyzed FBS into black wall/clear-bottom 1536-well plates using a Multidrop Combi (Thermo Scientific, Waltham, MA) dispenser. After the assay plates were incubated at 37C and 5% CO2 for 5 hrs, 23 nL of compounds dissolved in DMSO, positive controls or DMSO only was transferred to each well of the assay plate using a Pintool station (Kalypsys, San Diego, CA). The assay plates were incubated at 37C and 5% CO2 for 17 hrs. One uL of LiveBLAzerTM B/G FRET substrate (CCF4-AM) (Life Technologies) was added to each well using a Flying Reagent Dispenser (Aurora Discovery, San Diego, CA).
row,SMILES,outcome
1,O=C(O)C(Br)Br,inactive
2,C=CC#N,inactive
3,Cc1cccc(C)c1NC(=O)CN1CCCC1=O,inactive
4,O=C/C=C/c1ccccc1,inactive
5,Nc1nc(N)nc(NC2CC2)n1,inactive
6,Cc1cccc(C)c1N,inactive
7,FC(F)(F)c1ccc(Cl)cc1,inactive
8,Cl/C=C/Cl,inactive
9,ClCCOCCCl,inactive
10,O=[N+]([O-])c1cc([As](=O)(O)O)ccc1O,inactive
11,COP(=S)(OC)SCN1C(=O)c2ccccc2C1=O,inactive
12,Nc1ccc(N)cc1,inactive
13,COP(=S)(OC)Oc1ccc(SC)c(C)c1,inactive
14,CC(=O)C1CCOC1=O (stereo not given),inactive
15,CC(C)(C)C(=O)CCl,inactive
16,O=C(O)COc1ccccc1,inactive
17,Cc1cccc(N)c1C,inactive
18,O=[N+]([O-])c1ccc(Cl)cc1,inactive
19,O=[N+]([O-])c1ccc(Cl)c(Cl)c1,inactive
20,Oc1ccc(Cl)cc1,inactive

row,SMILES,outcome
1,Nc1ncc([N+](=O)[O-])s1,inactive
2,N#Cc1cccc(C#N)c1,inactive
3,C/C=C/c1ccc2c(c1)OCO2,inactive
4,C=CC(=O)OCC(CC)CCCC (stereo not given),inactive
5,CCSC(=O)N1CCCCCC1,inactive
6,CC12CC1(C)C(=O)N(c1cc(Cl)cc(Cl)c1)C2=O (stereo not given),inactive
7,CNC(=O)O/N=C/C(C)(C)SC,inactive
8,Nc1ccc([As](=O)(O)O)cc1,inactive
9,Cc1ccc(N=C=O)cc1N=C=O,inactive
10,N#CN=C(N)N,inactive
11,CNCC(O)c1ccc(O)cc1 (stereo not given),inactive
12,Cl[C@H]1OCCO[C@@H]1Cl,inactive
13,Nc1cccc(Cl)c1,inactive
14,CCOC(=O)CC(SP(=O)(OC)OC)C(=O)OCC (stereo not given),inactive
15,O=C(O)c1cc(Oc2ccc(C(F)(F)F)cc2Cl)ccc1[N+](=O)[O-],inactive
16,CCCCCCCCCCCCCCCCCC(=O)O,inactive
17,CCCCC(CC)C(=O)Cl (stereo not given),inactive
18,CNC(=O)O/N=C/C(C)(C)S(C)(=O)=O,inactive
19,O=S(=O)(O)OOS(=O)(=O)O,inactive
20,C=CC(=O)OCCCCCC(C)C,inactive

# — PubChem BioAssay (Tox21)
